# Screening data deposited in PubChem BioAssay by National Center for Advancing Translational Sciences (NCATS).
# The entries come from a sample that favours hits as a whole.
# LmPK inhibitor = inhibitors of Leishmania mexicana pyruvate kinase | Q27686 | purified LmPK, Kinase-Glo ATP luminescence, 1 h | Potency, µM (top dose mostly 57.5 µM), most hits filed as inhibitors | hit rate 0.37% among 290,000 | AID 1721
# Target sequence (Q27686 whole entry, looked up): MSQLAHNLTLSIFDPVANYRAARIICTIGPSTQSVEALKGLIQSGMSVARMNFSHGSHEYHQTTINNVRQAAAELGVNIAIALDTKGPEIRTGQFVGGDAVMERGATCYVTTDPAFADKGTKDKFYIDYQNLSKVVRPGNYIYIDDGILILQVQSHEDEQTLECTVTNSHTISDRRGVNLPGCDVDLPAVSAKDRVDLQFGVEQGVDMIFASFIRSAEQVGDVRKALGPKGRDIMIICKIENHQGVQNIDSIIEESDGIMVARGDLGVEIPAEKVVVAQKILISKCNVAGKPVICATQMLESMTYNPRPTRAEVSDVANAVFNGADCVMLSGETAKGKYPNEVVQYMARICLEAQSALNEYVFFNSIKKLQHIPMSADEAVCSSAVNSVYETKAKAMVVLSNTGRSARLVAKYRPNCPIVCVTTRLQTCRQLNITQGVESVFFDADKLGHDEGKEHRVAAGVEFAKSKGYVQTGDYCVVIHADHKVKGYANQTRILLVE
#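 Purified LmPK (0.1 nM) with 0.5 mM PEP and 0.1 mM ADP in imidazole buffer pH 7.2 with MgCl2/KCl, 1 h at room temperature. ATP formed was read by luciferase luminescence and normalized to no-enzyme and uninhibited controls.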
# Tb PYK inh = blocks Trypanosoma brucei pyruvate kinase; Q57TT1; TbPYK enzyme, Kinase-Glo Plus ATP luminescence, 45 min; Potency, µM (titrated, usually from 76.8 µM), usual class: inhibitors; hit rate 0.12% among 410,000; also: nearly all actives have a fitted effect of over 50% in size
#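 Enzyme and substrate buffer are dispensed first and compound is pin-transferred. ADP at 130 uM final then starts the reaction, which runs 45 min at room temperature. Detection reagent is added for 10 min before luminescence is imaged.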
# Giardia FBPA inh = inhibitors of Giardia lamblia fructose-1,6-bisphosphate aldolase; purified Giardia FBPA; hit rate 0.71% among 290,000; Potency, µM (series often up to 59.6 µM), most hits filed as inhibitors; A8B2U2; also: nearly all actives have a fitted effect of over 55% in size
#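 40 nM FBPA preincubated 10 min at RT with compound (up to 57.5 uM final), then substrate plus GAPDH/TPI/NAD/arsenate coupling and diaphorase/resazurin added. Fluorescence read after 20 min at RT, 525/598 nm.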
# Shiga toxin inh = inhibitors of Shiga toxin in Vero cells; AID 2315; inhibition, % at 38.7 µM; Vero cells, Shiga toxin protein synthesis inhibition reporter; hit rate 9.2% among 290,000; in the data active = inhibition mostly above about 28%, no sharp cut-off; inactive = mostly below about 43%
# RE007 growth inh = less growth of the S. pombe RE007 Vpr strain; S. pombe RE007 Vpr strain, BacTiter-Glo ATP luminescence, 24 h; AID 651644; hit rate 0.21% among 360,000; Potency, µM (doses to about 92.2 µM), most hits filed as inhibitors; active = well fitted falling curve with a large enough effect; inconclusive = small, poorly fitted or top-dose-only effect; inactive = no such curve, though single readings can be large or run the other way; also: nearly all actives have a fitted effect of over 50% in size
#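 Fission yeast RE007 carrying one integrated HIV-1 vpr copy, seeded at OD 0.01 in PMG+AL medium with 23 nL pinned compound. Grown 24 h at 30 degrees; viability read by BacTiter-Glo luminescence after 5 min.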
# CHX counter = counter-screen for Shiga toxin inhibitors: cycloheximide protein synthesis inhibition. cell reporter, cycloheximide protein synthesis inhibition counterscreen. AID 2314. hit rate 12% among 300,000. max response, %; in the data active = max response mostly above about 13%, no sharp cut-off; inactive = mostly below about 14%; also: read at 38.3 µM for the half of the compounds with a filed dose
# Hits are given with their value; n = inactive; u = inconclusive; x = not tested or not shown; + = active, no number; ! = not confirmed by another sample; [ ] = remark or other dose. Unless noted, calls follow the shape of the dose curve; as a rule, active = well fitted curve in the direction sought with a large enough effect; inconclusive = small, poorly fitted or top-dose-only effect, or another doubt; inactive = no such curve, though single readings can be large; an effect the other way counts as inactive or inconclusive.
SMILES,LmPK inhibitor,Tb PYK inh,Giardia FBPA inh,Shiga toxin inh,RE007 growth inh,CHX counter
COc1ccc(CCNC(=O)c2ccc3c(c2)c(C)c(C)n3Cc2ccc(F)cc2)c(OC)c1OC,x,n[15.4 µM],x,x,x,x
Cc1ccc(-n2ncc3c(Nc4ccc5c(c4)OCCO5)ncnc32)cc1C,x,n,x,x,x,x
CCOC(=O)c1ccc(N2C(=O)c3[nH]nc(-c4ccc(C)cc4)c3C2c2cccc(F)c2)cc1 (stereo not given),x,n,x,x,x,x
Cc1nn(-c2ccc(N3CCCCC3)nn2)c(C)c1CCC(=O)Nc1ccc(F)c(F)c1,n,n,n,103,n,60
Cc1ccc(NC(=O)Nc2cccc(C)n2)cc1,n,n,n,103,n,49
CCOC(=O)c1cc(-c2ccccc2)n(CCC(=O)NC2CCCCC2)c1C,x,n,x,x,x,x
COc1ccc2c(c1)c1c(c(=O)n(-c3cccc(C)c3)c(=O)n1CC(=O)NCC1CCCO1)n2C (stereo not given),x,n,x,x,x,x
CN(C)C(=O)c1cc(C(=O)c2ccccc2F)c[nH]1,n,n,n,n,n,n
COc1cccc2c1O/C(=N\O)C(C(=O)Nc1ccc(C)cc1)C2 (stereo not given),n,n,n,n,n,13.4
O=C(O)c1cccc(N/N=C/c2cc(Br)cc(Br)c2O)c1,n,n,n,126.0,u,51.2
COC(=O)c1csc(C(=O)c2c[nH]c3ccccc23)n1,x,n,n,42!,x,23!
Cc1nnc(N2CCN(c3ccc(Cl)cc3)CC2)c2c1nnn2Cc1ccc(F)cc1,x,n,x,x,x,x
CCOc1ccc(CNc2ccc(S(N)(=O)=O)cc2)cc1,n,n,n,n,n,n
O=C(Nc1ccc(N2CCN(C(=O)c3ccccc3)CC2)cc1)c1cccs1,n,n,n,n,n,n
Cc1[nH]nc(N)c1N=Nc1ccc(Br)cc1,n,x,n,41,x,29
Cc1ccc(C)c(Cn2nnc(C(=O)Nc3ccc4c(c3)OCCO4)c2N)c1,x,n,x,x,n,x
Cc1cccc(Cn2c(C)c(CNC3CCCCCC3)c(C(=O)O)c2C)c1,x,n,x,x,x,x
Fc1cccc(F)c1CSc1nc2ccccc2[nH]1,n,n,n,111,u,37
COc1cccc(NC(=O)c2cc3ccccc3o/c2=N\O)c1,n,n,n,x,n,19.2
CN(C)c1ccc(NC(=O)Nc2cccc(Cl)c2)cc1,n,n,n,49.9,n,30.9
CCCN1C(=O)C(O)(CC(=O)c2ccc(OC)c(OC)c2)c2ccccc21 (stereo not given),x,n,x,x,x,x
CCN(CC)S(=O)(=O)c1ccc2c(c1)N(CC(=O)NCCc1ccc(OC)c(OC)c1)C(=O)CO2,x,n[15.4 µM],x,x,x,x
CC(=O)c1cccc2c(O)c(C3=Nc4ccccc4C3=O)[nH]c12,25.1µM,u,u,88.5,u,47.7
CCOc1ccc(-n2c(-c3ccoc3)nc3ccccc3c2=O)cc1,n,n,n,n,n,n
COc1cc(NC(=O)c2ccc3snnc3c2)cc(OC)c1,n,n,n,n,n,28.6
SMILES,LmPK inhibitor,Tb PYK inh,Giardia FBPA inh,Shiga toxin inh,RE007 growth inh,CHX counter
CCCc1cc(N2CCN(c3ccccn3)CC2)n2nc(C)c(-c3ccccc3)c2n1,n,n,n,n,n,n
COc1ccc(-c2nc(N/N=C(\C)c3ccc(O)cc3)c3ccccc3n2)cc1,n,n,n,71.5,n,29.0
CCOc1ccc(C2C(C(N)=O)=C(C)Nc3nc(SCc4ccccc4)nn32)cc1 (stereo not given),x,n,x,x,x,x
Cc1cc(C(=O)CSc2nncs2)c(C)n1Cc1ccco1,n,n,n,109,n,38
CCC(=O)Nc1ccc(Cl)c(NC(=S)NC(=O)c2ccco2)c1,n,n,u,n,n,n
COc1ccccc1NCc1cccn1-c1nnc(N2CCOCC2)s1,x,n,x,x,x,x
Cc1nc(C)c(-c2csc(Nc3ncccc3C)n2)s1,n,n,n,56,n,43
Cc1ccc(-c2cc3nc4c(c(=O)n3[nH]2)CCCC4)cc1,x,n,x,x,n,x
Cc1ccc(S(=O)(=O)Nc2c(O)ccc3ccccc23)cc1,x,n,x,x,n,x
COc1ccc(NC(=O)c2noc3c2CCC3)cc1,16µM,n,n,65,40µM,35
COC(=O)C1=C(C)NC(C)=C(C(=O)NCCCN2CCC(c3ccccc3)(c3ccccc3)CC2)C1c1ccc([N+](=O)[O-])cc1 (stereo not given),x,x,n,n,x,n
CCC(=O)N1CCc2cc(Br)cc(S(=O)(=O)NCCc3ccccc3)c21,x,n,x,x,x,x
COc1ccc(OC)c(NC(=O)C(=O)N/N=C(\C)CC(=O)Nc2ccc(Cl)cn2)c1,n,n,x,n,n,n
O=c1cc(/C=C/c2c(F)cccc2Cl)[nH]c2ccccc12,n,n,n,63,n,54
Cc1ccc(S(=O)(=O)Nc2ccc3c(c2)OCCO3)cc1C,n,n,n,91.6,n,63.4
COC(=O)c1ccc(CSCC(=O)Nc2ccccc2)cc1,n,n,n,n,n,n
Cc1cccc(CC(C)NC(=O)CCc2nnc(CCCCc3ccccc3)o2)n1 (stereo not given),n,n,n,n,n,n
CC(C)(CO)NC(=O)CCCOc1ccc(Cl)cc1Cl,n,n,n,53.9,n,49.9
COc1ccc(NC2=Nc3ccccc3CC2)cc1,n,n,n,n,n,23
CC(C)c1ccc(OCC(=O)N(Cc2ccccc2)c2ccccn2)cc1,n,n,n,n,n,14
Cc1ccc(NC(=O)NNC(=O)c2cc3ccccc3cc2O)cc1,n,n,n,n,n,n
COc1cccc(C(=O)NC(=S)Nc2ccccc2N2CCCC2)c1,n,u,n,n,u,17.3
Cc1ccc(-c2cnc(N)n2C)cc1C,n,n,n,n,n,30.3
Cc1ccc(C)c(NC(=O)C2CCCN(c3nc4ccccc4s3)C2)c1 (stereo not given),x,n,x,x,x,x
NC(=O)C1CC(=O)N(c2ccc(OCc3ccc([N+](=O)[O-])cc3)cc2)C1 (stereo not given),n,n,n,x,n,26.1
SMILES,LmPK inhibitor,Tb PYK inh,Giardia FBPA inh,Shiga toxin inh,RE007 growth inh,CHX counter
CCCc1ccc(C(=O)NC(=O)c2ccccc2O)cc1,n,n,n,n,n,23.1
O=C(COC(=O)/C=C/c1ccccc1)Nc1ccccc1Br,n,n,n,n,n,n
COC(=O)C1=C(C(=O)OC)[C@@H]2N(C)c3ccccc3[C@@]23C[C@@H](C(=O)OC)N(S(=O)(=O)c2ccc4c(c2)OCCN4C)C3=N1,n[11.5 µM],x,n[12.9 µM],x,x,x
Cc1cc(C)cc(NC(=O)CSc2nccn2C2CCCC2)c1,x,n,x,x,x,x
COC(=O)N/N=C/c1ccc(-c2ccc(Cl)cc2Cl)o1,n,n,n,n,n,11
COc1ccccc1CNc1ncncc1-c1ccccc1C(F)(F)F,x,x,n,x,x,x
O=C(NCCc1ccc(F)cc1)Nc1ccc([N+](=O)[O-])cc1,n,n,x,n,n,21
CC(C)(C)c1ccc(S(=O)(=O)NNC(=O)c2cc3ccccc3[nH]2)cc1,n,n,n,53.5,n,27.3
CCOc1ccc(NC(=O)CN(C)S(=O)(=O)c2ccc3c(c2)c(=O)n(C)c(=O)n3C)cc1,x,n,x,x,x,x
